“And” between values parts separate entries of the source, which are not always exact repeats. Identical values can stand only once. More than one record can exist for a structure, and the calls need not agree. The source made the active and inactive calls. The calls were made as follows: active = hit-call score of the fitted dose curve at least 0.9, where 1 is the maximum; inconclusive = response in the unintended direction; inactive = score below 0.9.
The molecules below were run against Estrogen receptor beta (Homo sapiens) (UniProt Q92731) (assay: OT_ER_ERbERb_1440: Odyssey Thera (OT) 24-hour HEK293T Protein-Complementation Assay for Estrogen Receptor-beta/-beta Homodimer (AID 2283380);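 also: scored as signal increase over DMSO baseline for both agonists and antagonists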).
Chain of Estrogen receptor beta (Homo sapiens) (Q92731 whole entry, looked up, the tested form may be a part): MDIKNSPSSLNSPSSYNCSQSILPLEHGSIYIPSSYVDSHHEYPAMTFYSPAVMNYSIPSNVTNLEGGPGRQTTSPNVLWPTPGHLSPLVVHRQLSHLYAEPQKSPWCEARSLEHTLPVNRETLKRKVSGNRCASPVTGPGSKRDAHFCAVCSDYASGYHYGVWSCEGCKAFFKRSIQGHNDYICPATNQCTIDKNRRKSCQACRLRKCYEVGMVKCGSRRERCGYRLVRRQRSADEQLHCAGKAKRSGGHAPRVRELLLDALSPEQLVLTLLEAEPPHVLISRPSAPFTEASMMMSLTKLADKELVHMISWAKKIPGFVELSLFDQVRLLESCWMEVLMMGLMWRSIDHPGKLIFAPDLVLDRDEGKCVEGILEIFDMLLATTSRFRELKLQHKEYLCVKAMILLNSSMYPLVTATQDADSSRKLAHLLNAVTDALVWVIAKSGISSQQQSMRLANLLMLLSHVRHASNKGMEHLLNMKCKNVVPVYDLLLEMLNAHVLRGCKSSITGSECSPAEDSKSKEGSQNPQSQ
Method: OT_ER_ERbERb_1440 is a cell-based assay that uses HEK293T, a human kidney cell line, with measurements taken at 24 hours after chemical dosing in a 384-well plate.OT_ER_ERbERb_1440 is one of one assay component(s) measured or calculated from the OT_ER_ERbERb_1440 assay. It is designed to make measurements of protein fragment complementation, a form of binding reporter, as detected with fluorescence intensity signals by Protein-fragment Complementation technology.Data from the assay component OT_ER_ERbERb_1440 was analyzed into 1 assay endpoint. This assay endpoint, OT_ER_ERbERb_1440, was analyzed in the positive analysis fitting direction relative to DMSO as the negative control and baseline of activity. Using a type of binding reporter, measures of receptor for gain-of-signal activity can be used to understand the binding at the pathway-level as they relate to the gene ESR2. Furthermore, this assay endpoint can be referred to as a primary readout, because the performed assay has only produced 1 assay endpoint. To generalize the intended target to other relatable targets, this assay endpoint is annotated to the nuclear receptor intended target family, where the subfamily is steroidal.
Protein-fragment complementation assay, or PCA, is a method for the identification and quantification of protein-protein interactions. In the PCA, the proteins of interest ("bait" and "prey") are each covalently linked to fragments of a third protein (e.g. DHFR, which acts as a "reporter"). Interaction between the bait and the prey proteins brings the fragments of the reporter protein in close proximity to allow them to form a functional reporter protein whose activity can be measured. The OT ER beta / ER beta assay is a homodimer PCA of the ligand binding domain (LBD; amino acids 310-547) of human ER beta stably expressed in HEK293T cells. […] Cells are fixed in 4 percent formaldehyde and stained with Draq5 (BioStatus) to identify cells prior to signal detection. Fluorescent signal in the basal state of the assay is very low and is primarily punctuate and cytoplasmic. Modulation of this assay is quantified as an increase in mean fluorescence intensity in the nucleus (for agonists) or in the nucleus and cytoplasm (antagonists) relative to vehicle controls, and can be quantified on a high content imaging device or a laser scanning cytometer. The latter instrument is favored for this assay because of the rapid mode of data acquisition, the ability to acquire data from the entire cell population in a well (as opposed to a fraction of the well on the high content devices) and the larger dynamic range typically achieved with this instrument. To assess sensitivity of the ER beta/ER beta LBD assay to ligand, cells were treated with the ER agonist 17- beta-estradiol (E2) in 10-point concentration- response format for 24 hours and monitored response on a laser scanning plate cytometer (Acumen eX3; TTP Lab Tech).

Row | SMILES | outcome | AC50
1 | C#CCOC(=O)[C@@H](C)Oc1ccc(Oc2ncc(Cl)cc2F)cc1 | inactive | 
2 | COC(=O)c1ccccc1C(=O)O | inactive | 
3 | C=CCOC(Cn1ccnc1)c1ccc(Cl)cc1Cl (centres undefined) |  | 60.6 µM (active)
4 | CCCCOC(=O)[C@@H](C)Oc1ccc(Oc2ccc(C(F)(F)F)cn2)cc1 | inactive | 
5 | CCNc1nc(N)nc(Cl)n1 | inactive | 
6 | CCCCOC(=O)C(C)Oc1ccc(Oc2ccc(C(F)(F)F)cn2)cc1 (centres undefined) | inactive | 
7 | CCCOC(=O)c1ccc(C(=O)OCCC)nc1 | inactive | 
8 | CCCN(CCC)C(=O)SCC | inactive | 
9 | CCCCCCC(C)OC(=O)COc1nc(F)c(Cl)c(N)c1Cl (centres undefined) |  | 72.8 µM (active)
10 | CCN(CC)C(=O)c1cccc(C)c1 | inactive | 
11 | CCCCOCCOCCOCc1cc2c(cc1CCC)OCO2 | inactive | 
12 | c1ccc(Nc2ccccc2)cc1 | inactive | 
13 | O=C(c1ccc(O)cc1O)c1ccc(O)cc1O |  | 2.09 µM (active) and 2.02 µM (active) and 2.21 µM (active)
14 | COC(=O)c1ccc(I)cc1S(=O)(=O)NC(=O)Nc1nc(C)nc(OC)n1 | inactive | 
15 | CC(C)CCCCCCc1ccc(O)cc1 |  | 1.2 µM (active) and 1.06 µM (active) and 1.25 µM (active)
16 | CCOC(=O)COc1cc(-n2ncc(C(F)(F)F)c(C)c2=O)c(F)cc1Cl | inactive | 
17 | O=C(O)C1(C(=O)Nc2ccc(Cl)cc2Cl)CC1 | inactive | 
18 | CCN(Cc1c(F)cccc1Cl)c1c([N+](=O)[O-])cc(C(F)(F)F)cc1[N+](=O)[O-] | inactive | 
19 | O=C(Nc1ccc([N+](=O)[O-])cc1Cl)c1cc(Cl)ccc1O | inactive | 

Row | SMILES | outcome | AC50
20 | CC(C)(C)[C@@H](O)[C@@H](Cc1ccc(Cl)cc1)n1cncn1 | inactive | 
21 | c1ccc2[nH]c(-c3cscn3)nc2c1 | inactive | 
22 | S=C([S-])NCCNC(=S)[S-].[Mn+2] | inactive | 
23 | CC(=O)S[C@@H]1CC2=CC(=O)CC[C@]2(C)[C@H]2CC[C@@]3(C)[C@@H](CC[C@@]34CCC(=O)O4)[C@H]12 | inactive | 
24 | CCCCCOC(=O)COc1cc(N2C(=O)C3=C(CCCC3)C2=O)c(F)cc1Cl | inactive | 
25 | CCSC(=O)N(CC(C)C)CC(C)C | inactive | 
26 | Cc1nn(C)c(Oc2ccccc2)c1C=NOCc1ccc(C(=O)OC(C)(C)C)cc1 | inactive | 
27 | CCCN(CCC)c1c([N+](=O)[O-])cc(C(F)(F)F)c(N)c1[N+](=O)[O-] | inactive | 
28 | CCCCC(CC)CN1C(=O)C2C3C=CC(C3)C2C1=O (centres undefined) | inactive | 
29 | CCOC(=O)c1ccc(O)cc1 | inactive | 28.6 µM (active) and 25.9 µM (active) and 32.9 µM (active)
30 | COC(=O)CSc1cc(N=c2sc(=O)n3n2CCCC3)c(F)cc1Cl | inactive | 
31 | CCOC(=O)C(C)Oc1ccc(Oc2nc3ccc(Cl)cc3o2)cc1 (centres undefined) | inactive | 
32 | CC(=O)[C@H]1CC[C@H]2[C@@H]3CCC4=CC(=O)CC[C@]4(C)[C@H]3CC[C@]12C | inactive | 
33 | CCC(C)OC(=O)N1CCCCC1CCO (centres undefined) | inactive | 
34 | C[C@]12C[C@H](O)[C@H]3[C@@H](CCC4=CC(=O)CC[C@@]43C)[C@@H]1CC[C@@H]2C(=O)CO | inactive | 
35 | S=C(S)NCCNC(=S)S.[Mn+2].[S-]C([S-])=NCCN=C([S-])[S-].[Zn+2] | inactive | 
36 | COc1c(Cl)ccc(Cl)c1C(=O)O | inactive | 
37 | CCCCC(CC)COC(=O)c1ccccc1C(=O)O (centres undefined) | inactive | 
38 | N#CSCSc1nc2ccccc2s1 | inactive | 

Reference: PubChem BioAssay (EPA / NIEHS)
